# Hits are enriched below; roughly 5.4% of the tested compounds scored in any of these assays.
# p53 reactivator: mutant p53 re-activation in reporter cells. H1299 p53-A138V BP100-luciferase reporter, luminescence, 24 h. Potency, µM (highest dose often 92.2 µM), without a hit: at the highest dose activity change, positive = activation, most hits filed as activators. hit rate 0.063% among 320,000; note: potency is the fitted concentration of half-maximal effect; % of control where 0% means no effect; nearly all actives have a fitted effect of over 45% in size
#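 H1299 (p53-null), stable ts p53-A138V + BP100-Luc; 1000 cells/well, Opti-MEM/10% FBS; cpd 4 pt, 1:5; 24 h, 37 deg C, 5% CO2; detection reagent 10 min RT; luminescence.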
# RORgamma inh: ROR gamma (mouse) transcription inhibition; Potency, µM (doses to about 53.6 µM), for inactives: at the top dose activity change, negative = inhibition, usual class: inhibitors; Drosophila S2 Gal4-RORgamma UAS-luciferase reporter, 20 h; hit rate 5.4% among 310,000; P51450; AID 2551; note: potency is the fitted concentration of half-maximal effect; % is set by controls: 0 for no effect and ±100 for the full control effect; nearly all actives have a fitted effect of over 60% in size
#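 Luminescence from a UAS-regulated Photinus luciferase reporter in stably transfected Drosophila Schneider cells is measured; decreased signal marks ROR gamma inhibition. Fusion expression is induced by 700 uM copper sulfate for 20 hr.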
# Six1-Eya2 blk: blocks human Six1 binding to Eya2 | Q15475+O00167 | AlphaScreen GST-Six1/His-Eya2 binding, biochemical; active compounds read low | activity change, % (concentration not given with the values) | hit rate 0.56% among 360,000; in the data active = activity change below about -65%; inconclusive = mostly about -30% to -63%; note: % is set by controls: 0 for no effect and ±100 for the full control effect
# Target sequence (O00167 whole entry, looked up): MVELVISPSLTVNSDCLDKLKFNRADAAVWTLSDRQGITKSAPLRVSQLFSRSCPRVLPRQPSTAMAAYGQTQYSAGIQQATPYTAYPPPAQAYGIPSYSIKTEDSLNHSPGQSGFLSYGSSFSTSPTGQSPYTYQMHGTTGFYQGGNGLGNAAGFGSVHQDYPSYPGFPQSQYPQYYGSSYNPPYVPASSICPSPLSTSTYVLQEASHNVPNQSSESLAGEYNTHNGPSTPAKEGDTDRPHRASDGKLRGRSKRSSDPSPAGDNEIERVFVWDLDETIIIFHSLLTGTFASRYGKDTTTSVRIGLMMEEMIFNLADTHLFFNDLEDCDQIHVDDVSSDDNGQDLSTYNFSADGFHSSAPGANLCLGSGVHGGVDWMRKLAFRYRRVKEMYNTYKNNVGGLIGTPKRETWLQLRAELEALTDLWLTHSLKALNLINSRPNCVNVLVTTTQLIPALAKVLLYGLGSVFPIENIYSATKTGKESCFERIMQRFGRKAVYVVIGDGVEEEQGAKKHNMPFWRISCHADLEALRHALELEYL
# Target sequence (Q15475 whole entry, looked up): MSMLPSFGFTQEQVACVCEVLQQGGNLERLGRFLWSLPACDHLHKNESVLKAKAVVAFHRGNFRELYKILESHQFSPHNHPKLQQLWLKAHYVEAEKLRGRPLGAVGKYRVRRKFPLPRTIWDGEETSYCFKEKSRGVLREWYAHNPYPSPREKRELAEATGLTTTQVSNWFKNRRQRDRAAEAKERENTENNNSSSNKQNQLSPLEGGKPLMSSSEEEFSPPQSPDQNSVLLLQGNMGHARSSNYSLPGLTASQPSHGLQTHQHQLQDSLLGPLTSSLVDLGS
#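 AlphaScreen luminescence read after one hour at 37 °C in darkness. Pin-transferred compounds met GST-Six1 and His-Eya2 protein (5X stock 250 nM/500 nM) plus glutathione donor and Ni-chelate acceptor beads (5X, 50 ug/mL).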
# VP16 counter: inhibits Gal4-VP16 luciferase reporter, ROR gamma counter-screen | Drosophila S2 Gal4-VP16 UAS-luciferase, luminescence, 20 h | Potency, µM (top dose mostly 53.6 µM), without a hit: at the top dose activity, negative = inhibition, most hits filed as inhibitors | hit rate 3.5% among 310,000 | AID 2546;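 note: Gal4-VP16 expression switched on by copper sulfate through the metallothionein promoter; potency is the fitted concentration of half-maximal effect; % is set by controls: 0 for no effect and ±100 for the full control effect; nearly all actives have a fitted effect of over 50% in size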
# CtBP-E1A inh: CtBP/E1A binding inhibition; AlphaScreen GST-E1A/His-CtBP binding, 1536-well; active compounds read low; activity change, % (no concentration beside the values); hit rate 0.49% among 340,000; AID 651724; in the data active = activity change below about -65%; inconclusive = mostly about -30% to -63%; note: % is set by controls: 0 for no effect and ±100 for the full control effect
#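 In 5 uL wells, 23 nL compound meets equimolar GST-E1A and His-CtBP (5X stock 125 nM each) for 2 h, 37 °C. Beads (5X, 50 ug/mL) then 1 h, 37 °C, dark.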
# * marks the source's active call; other numbers are inactive results; ? = inconclusive; . = no result shown; [ ] = remark or other dose. Unless noted, calls come from the whole dose curve; as a rule, active = well fitted curve in the direction sought with a large enough effect; inconclusive = small, poorly fitted or top-dose-only effect, or another doubt; inactive = no such curve, though single readings can be large; an effect the other way counts as inactive or inconclusive.
SMILES,p53 reactivator,RORgamma inh,Six1-Eya2 blk,VP16 counter,CtBP-E1A inh
N[C@@H](COC(c1cccc(F)c1)c1ccccc1OCc1ccccc1)C(=O)O (stereo partly drawn),.,17%,.,-1%,.
NC(=O)NNC1=Nc2cccc3cccc1c23,-2%,-35%,1,-11%,0
O=c1[nH]c2ccccc2cc1CN(Cc1ccco1)S(=O)(=O)c1ccccc1,0%,11%,-13,4%,-6
CC(C)(C)c1ccc(-n2nc(C#N)c(Cl)cc2=O)cc1,-11%,7.1µM*,-10,7.1µM*,5
CCCn1c(=O)c(C(=O)NNC(=O)c2ccccc2Cl)c(O)c2ccccc21,5%,11µM*,?,?,?
CCOC(=O)CSc1nc2ccccc2c(=O)n1NC(=O)c1ccccc1,44%,-22%,-9,-3%,-14
Cc1[nH]n(-c2ccccc2)c(=O)c1/C=N/N1C(=O)c2cccc3cccc(c23)C1=O,15%,7.1µM*,-8,?,-12
O=C(COc1ccc([N+](=O)[O-])cc1)NNC(=S)NC(=O)c1ccc(Br)cc1,1%,3.2µM*,-1,?,0
COc1ccc(C(=O)NNC(=S)NC(=O)c2cc(-c3ccccc3)nc3ccccc23)cc1,5%,10µM*,-2,?,-8
COc1cc(CN2C(=S)NC(C)(C)CC2(C)O)cc(OC)c1 (stereo not drawn),-7%,3.5µM*,-4,11µM*,5
CCCCn1c(C(C)NC(=O)COC)nc2ccccc21 (stereo not drawn),?,-4%,12,0%,-2
COC(=O)CCCOc1ccc(Cl)cc1Cl,.,11%,.,4%,.
CC1CN(C(=O)C2(C)CC2(Cl)Cl)CC(C)O1 (stereo not drawn),-14%,-6%,-3,-2%,1
S=c1[nH]c(-c2ccccc2)cn1/N=C/c1ccc(Br)cc1,2%,0.4µM*,-10,7.1µM*,-14
COc1ccc(C(=O)OCCc2ccc(O)cc2)cc1,?,7.1µM*,9,13µM*,.
CN(C)C(=S)Nc1cccc(F)c1,-1%,17%,-1,2%,.
CN(C(=O)c1ccc(NC(=O)Cc2cccc(NC(=O)C3CCN(C(=O)C4CCCC4)CC3)c2)cc1)C1CC1,.,.,3,.,7
CC(NC(=S)NCc1ccccc1)C12CC3CC(CC(C3)C1)C2 (stereo not drawn),?,2.8µM*,-1,?,1
Cc1cc(C)n(-c2ccc(C(=O)OCC(=O)Nc3ccc(Cl)cc3[N+](=O)[O-])cc2)n1,5%,-14%,-10,-7%,-19
CCNC(=S)NNC(=O)c1cc(-c2cccc(OC)c2)nc2ccccc12,?,2.2µM*,-10,13µM*,-5
N#Cc1cccc(C(=O)OCC(=O)NC(=O)NC2CCCCC2)c1,12%,.,1,.,-1
Cc1cc([N+](=O)[O-])nn1CC(=O)NCc1ccc(Cl)cc1,.,-20%,0,0%,5
CCC(OC(=O)c1ccco1)C(=O)NCc1ccc2c(c1)OCO2 (stereo not drawn),-4%,-9%,11,3%,-18
CCc1cccc(CC)c1NC(=O)CSc1nnc(C2CC2)n1C,1%,-4%,14,-1%,5
O=C(O)c1ccc(Cl)c(NCc2cccs2)c1,.,.,2,.,3
SMILES,p53 reactivator,RORgamma inh,Six1-Eya2 blk,VP16 counter,CtBP-E1A inh
COc1ccc2nc(N=Nc3ccc(N(C)C)cc3)sc2c1,2%,14µM*,?,1.4µM*,-25
O=C(O)c1ccc2c(c1)C(=O)N(C(Cc1ccc(O)cc1)C(=O)O)C2=O (stereo not drawn),8%,3%,6,-7%,7
COc1ccc(/C=C/C(=O)NC(=S)Nc2ccccc2C(=O)NC2CCCCC2)cc1,?,14µM*,5,-11%,6
S=C1SCN(Cc2ccccc2)CN1Cc1ccccc1,-7%,?,5,?,3
C[C@H]1CN([C@@H](C)CO)C(=O)CCCn2cc(nn2)CO[C@@H]1CN(C)C(=O)OCc1ccccc1,.,.,13,.,-23
O=C1S/C(=C\c2ccc(N3CCOCC3)o2)C(=O)N1Cc1ccc(F)cc1,-1%,?,-1,7.1µM*,-11
COc1ccc(Nc2c3c(nc4c(-c5ccccc5)c(C)nn24)CCC3)cc1,-4%,3.2µM*,11,3.5µM*,5
Cc1c2c(nc3ccccc13)CCC(C(C)(C)C)C2 (stereo not drawn),10%,4µM*,6,?,7
CCOC(=O)CNC(=O)c1sc(NC(=O)c2ccccc2F)nc1C,-10%,?,-1,2.5µM*,11
S=C1NC2=C(C(c3ccc(Br)cc3)N1)N1CCC2CC1 (stereo not drawn),-9%,8.9µM*,15,-7%,0
CCn1c(-c2cc(-c3ccc(OC(C)C)cc3)nc3ccccc23)n[nH]c1=S,16%,13µM*,-11,?,-16
N#CC(c1ccccc1)c1ccc2c(C(F)(F)F)cc(C(F)(F)F)nc2n1 (stereo not drawn),2%,11µM*,-75*,?,-66*
COC(=O)[C@H]1C[C@@H]1[C@H](NC(C)=O)c1ccccc1,.,10%,.,0%,.
O=C(Nc1ccc(F)cc1F)c1ccc2c(c1)OCCO2,?,?,0,?,3
CS(=O)(=O)c1cccc(-c2nnc(NC(=O)C3=COCCO3)o2)c1,2%,.,-23,.,-8
CN1CCN(c2ncc3nc(-c4cccs4)c(=O)n(CCC#N)c3n2)CC1,.,0.71µM*,.,6.3µM*,.
Cc1ccc(-c2noc(CCC(=O)NC3CC3)n2)cc1,8%,-2%,-1,-2%,10
N/C(=N\C(=S)Nc1ccccc1)c1ccccc1,?,7.9µM*,-7,?,2
CC1=NN(C(=O)c2ccccc2-n2cccc2)C(O)(C(F)(F)F)C1 (stereo not drawn),6%,10µM*,0,?,-2
CCN(c1ccccc1)S(=O)(=O)c1ccc(C(=O)Oc2ccc(C(C)=O)cc2)cc1,0%,?,1,10µM*,6
Cc1ccc([N+](=O)[O-])cc1NC(=S)NC(=O)c1ccco1,-1%,-42%,0,-3%,0
CCCn1c(SC(C(=O)Nc2cc(C)ccc2OC)c2ccccc2)nc2ccccc2c1=O (stereo not drawn),-3%,20µM*,-3,?,-2
NCCC[C@@H](CC(=O)N[C@@H]1CCCC[C@H]1C(=O)N[C@H](CC(=O)N[C@@H](CCC(=O)O)CC(=O)O)Cc1c[nH]c2ccccc12)NC(=O)C[C@H](CO)NC(=O)[C@@H]1CCCC[C@H]1N,.,2%,.,-1%,.
O=[N+]([O-])c1ccc(C[n+]2cccc3ccc4cccnc4c32)cc1,11%,-44%,-90*,?,-89*
CCOC(=O)C1CCN(S(=O)(=O)c2cc(Br)cc3c2N(C(C)=O)C(C)C3)CC1 (stereo not drawn),-11%,-18%,-1,-5%,2
COc1cccc(C(=O)NCCNc2nc3cc(C)cc(C)c3cc2C#N)c1,.,.,5,.,-6
CCCCc1ccc(NC(=O)COc2ccc(C(=O)Nc3ccccc3C)cc2)cc1,-6%,?,.,11µM*,.
